Laboratory results taken from PubChem BioAssay AID624491 (Broad Institute, 2012).
About 1,400 (78%) of roughly 1,800 compounds were called active. About 2% were inconclusive and are not listed.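 The calls were made as follows: active = fitted curve crossing a set activation limit at or below the highest valid dose tested; inconclusive = flat fit at 30 to 70% activation, or poor fit; inactive = the rest, including signal decreases.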 So high a share suggests a set chosen from earlier hits. The list is a sample of the results. Results with a measured potency or affinity are listed apart.

assay: N-linked glycosylation inhibitors, luciferase reporter, dose response, D54 ERlucT cells, luminescence, cherry-picks (AID 624491); conditions: 24 h, 100% = twice neutral-control luminescence; series mostly up to 19.5 µM; activation (NLG inhibition): at the top concentration;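 also: signal gain reflects blocked N-linked glycosylation of a luciferase reporter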

Activation (NLG inhibition), inactive:
O=c1cc(N=Nc2ccc(Cl)cc2)[nH]c(=O)[nH]1 34.3% [at 5 µM], CCCCCCCCn1c2c(c(=N)c3c1CCC3)CCCC2 73.5%, CCOC(=O)c1ccc(-c2ccc(/C=N/NC(=O)CN(c3cccc(C)c3)S(C)(=O)=O)o2)cc1 212%, O=C(N/N=C\c1ccc([N+](=O)[O-])o1)c1cncc(Br)c1 -28.4%, COc1cc2c(cc1OC)C(C)N(C(=O)Nc1ccccc1)CC2 (stereo not given) 17.2%, CC1c2cc3c(cc2CCN1C(=O)c1ccc(Br)cc1)OCCCO3 (stereo not given) 40%, Nc1nonc1-c1nc2ccccc2n1CC(=O)N/N=C\c1ccc(-c2ccc(Cl)cc2)o1 70.3%, Nc1nonc1-c1nc2ccccc2n1Cc1ccccc1 30%, CCOc1cccc2sc(Nc3nc4ccc(NC(C)=O)cc4s3)nc12 29.5%, Oc1ccc(NCc2ccccc2OCc2ccccc2)cc1 24.1%, CCc1cccc(CC)c1NC(=O)CN1C2CCCC1CC(NC(=O)Nc1cccc(OC)c1)C2 (stereo not given) 119%, Cc1cc(NCCCN(C)C)n2c(nc3ccccc32)c1C#N 23%, CC1Cc2ccccc2N1C(=O)CSc1nn2c(=O)c(C(C)(C)C)nnc2s1 (stereo not given) 30.3%, COc1ccc(OC)c(N(CC(=O)Nc2cccnc2)S(=O)(=O)c2ccc(C)cc2)c1 38.7%, COCC(=O)OC/C(O)=C(\C#N)c1nc2ccccc2[nH]1 -48.3%, CC(C)Oc1ccc(C(=O)Nc2ccc3c(c2)n(C)c(=O)n3C)cc1 4.1% [at 5 µM], O=C(NC1CCCC(C(F)(F)F)C1)c1ccc([N+](=O)[O-])o1 (stereo not given) -15.2%, O=C(Nc1cccc2ccccc12)c1ccc([N+](=O)[O-])o1 -36%, O=C(Nc1ccc(N2CCCC2)c(Cl)c1)c1ccc([N+](=O)[O-])o1 -78.1%, O=C(Nc1nc2ccccc2s1)c1ccc([N+](=O)[O-])o1 3.59%, CCn1cc([N+](=O)[O-])c(C(=O)Nc2nc(-c3ccc(C)c(C)c3)c(C)s2)n1 57.7%, O=C(NC(=S)Nc1cccc(S(=O)(=O)NC2=NCCC2)c1)c1cc(-c2ccco2)nc2ccccc12 23.7%, COc1ccc(/C=C2\COc3ccccc3C2=O)cc1OC -3.49%, C[C@H](CO)N1C[C@H](C)[C@@H](CN(C)Cc2ccccc2)Oc2ccc(NC(=O)CCCCCC(=O)Nc3ccccc3N)cc2C1=O 4.91% [at 5 µM], O=C(NC1CCCCC1)C(c1cccnc1)N(C(=O)CCl)c1cccc(Cl)c1 (stereo not given) -94.9%, COc1ccc(N(C(=O)CCl)C(C(=O)NC2CCCCC2)c2cccnc2)cc1 (stereo not given) -95.5%, CC(=O)Cn1ncc(Br)c(Br)c1=O -52.5%, CCN1/C(=C/c2sc(-c3ccccc3C)c[n+]2C)Sc2ccccc21 -9.29%, CCOC(=O)c1c(NC(=O)CCl)sc(C(=O)N(CC)CC)c1C 5.73%, COc1ccc(C(=O)/C=C/Sc2nc3ccccc3o2)cc1 5.52%, CCOc1ccc(N(C)S(=O)(=O)c2ccc(-c3cc(C)no3)s2)cc1 39.3%, Cc1cccc(N(C)S(=O)(=O)c2ccc(-c3cc(C)no3)s2)c1 32.2%, O=C1c2ccccc2-c2n[nH]c(=O)c3ccc(N4CCCCC4)c1c23 41.3%, COc1cc(C2=NOC(C(=O)NCc3ccc(F)cc3)C2)cc(OC)c1OC (stereo not given) 13.2%, CCn1ncc(C2=NOC(C(=O)NCc3ccc(Cl)cc3)C2)c1C (stereo not given) 20.7%, O=C(NCc1ccc(OC(F)(F)F)cc1)C1CC(c2ccc(C(F)(F)F)cc2)=NO1 (stereo not given) 5.51%, COc1cccc(S(=O)(=O)Nc2ccc3c(c2)[C@@H]2C[C@@H](CC(=O)NCc4ccc(Cl)cc4)O[C@@H](CO)[C@@H]2O3)c1 21.2%, COc1cc(-c2cc(-c3ccc(O)cc3)nc(N)c2C#N)ccc1O 32.1%, COc1ccccc1-c1cc(NC=O)c2ncc(-c3cccc(C(C)=O)c3)n2c1 -5.59%, COC(=O)c1cccc(NS(=O)(=O)c2ccc(OC)cc2)c1C 34.1%, O=C(CC1Sc2ccccc2NC1=O)NNc1cccc(Cl)c1Cl (stereo not given) 12%, Cc1c(O)cc2c(c1O)C(=O)CC(c1ccccc1)O2 (stereo not given) 17.8%, CCc1nc(SCC(=O)c2ccc3c(c2)OCCO3)c2ccccc2n1 10.9%, Cc1ccc(C(C)C)c(OCc2nnc(SCC(=O)Nc3ncc(C)s3)n2C)c1 45%, COc1ccc(/C=C2\N=C(c3ccccc3Cl)NC2=O)cc1 20.3%, CCc1ccc(OCC(=O)Nc2ccncc2)c(Br)c1 7.78%, O=C(/C=C/c1cccnc1)c1ccc([N+](=O)[O-])cc1 -16%, NC1=NC(c2ccc(Cl)cc2)C(C(=O)c2ccccc2)N1 (stereo not given) 51.4%, COc1ccc(S(=O)(=O)Nc2cccc3ccc(O)cc23)cc1 29.7%, O=C(CCN1C(=O)/C(=C\c2ccccc2)SC1=S)N1CCCCC1 -1.63%, Cc1ccc(CNC(=O)Cc2ccc(-n3c(=O)[nH]c4ccsc4c3=O)cc2)cc1 35.2%, CCOc1ccc(-n2c(C)cc(C(=O)CCl)c2C)cc1 25.7%, COC(=O)c1c(NC(=O)CN2C(=O)NC3(CCC(C)CC3)C2=O)sc2c1CCC2 (stereo not given) 17%, COC(=O)CNC(c1ccccc1Cl)c1cc(Br)ccc1NC(=O)CCN1CCOCC1 (stereo not given) -5.06%, COc1ccc(CC(=O)Nc2ccc(-c3ccc4nnc(C)n4n3)cc2)cc1OC 4.46% [at 5 µM], N#CCC(CNc1ncc(C(F)(F)F)cc1Cl)OC(=O)c1ccc(Cl)cc1Cl (stereo not given) 18.6%, Cc1cccn2c(=O)c3cc(C(=O)N4CCCCC4)sc3nc12 -15% [at 5 µM], COc1ccc(-c2oc3cc(O)c(OC)c(O)c3c(=O)c2OC)cc1 58%, Cc1cccc(N2C(=O)CC(N3CCN(C(=O)c4ccccc4)CC3)C2=O)c1 (stereo not given) -1.39%, CC1=C(n2ccnc2)CCC1=O 37.6%, O=C1CCCC2=C1C(c1ccc(Cl)cc1)n1c(s/c(=C\c3ccc4ccncc4c3)c1=O)=N2 (stereo not given) 28%, O=c1cc(N2CCN(c3ccccc3Cl)CC2)[nH]c(=O)n1Cc1ccc(F)cc1 25%, Nc1c(N(CCC2=CCCCC2)C(=O)COc2ccc(F)cc2)c(=O)[nH]c(=O)n1Cc1ccccc1 62.4%, O=C(N/N=C/c1ccc2c(c1)OCO2)c1cccc2ccccc12 10.1%, CC(C)(C)c1ccc(C(=O)NNC(=O)c2cccc(Br)c2)cc1 818%, COc1cccc(/C=N/NC(=O)c2[nH]nc3c2CCc2ccccc2-3)c1 5.49%, COc1ccc(NC(=O)c2cnc(SC)nc2)cc1 75.1%, COc1ccc(/C=C/C(=O)c2ccc3c4c(cccc24)CC3)cc1OC -43.1%, COc1ccc(/C=C/C(=O)c2c(O)cc(OC)cc2OC)cc1 40.4%, CCN(CC)Cc1cc(Nc2c3ccccc3nc3c4ccccc4n(C)c23)cc(CN(CC)CC)c1O 49.9%, CCOC(=O)c1[nH]c(C)c(C(=O)Nc2cc(Cl)ccc2C)c1C 14.7%, CCOC(=O)c1c(C)[nH]c(-c2csc(N)n2)c1C 20.4%, CCOC(=O)c1[nH]c(COC(=O)CCOc2ccccc2OC)c(C(=O)OCC)c1C 12.1%, CCN(CC)c1ccc(C(=O)n2cnc3ccccc32)cc1 16.8%, CC(=O)N1c2ccccc2C(=O)C1N(C)c1ccc(C)cc1 (stereo not given) -0.122%, COCCNc1nc(-c2ccccc2CO)c2sc(-c3ccccc3)cc2n1 16.9%, CCOC(=O)c1ccc(-n2cccc2/C=C2\NC(=O)NC2=O)cc1 19.5%, O=C(N/N=C\c1cccnc1)c1cc(-c2ccccc2)nc2c(Cl)cccc12 33.7%, O=C(/C=C/c1ccc([N+](=O)[O-])s1)N1CCCCC1 -28.1%, CCN(c1ccccc1)S(=O)(=O)c1ccc(C(=O)NC2CCN(Cc3ccccc3)CC2)cc1 16.6%, Cc1nnc2n(c1=O)N=C(c1ccc(Cl)cc1)CS2 -6.13%, O=C(CN1C2=NCCCN2c2ccccc21)c1ccc([N+](=O)[O-])cc1 36%, CC(C)(C)S(=O)N1Cc2cc(C(=O)NCC(F)(F)F)nc(-c3cccc(-c4cccc(F)c4)c3)c2[C@@H]1CCO (stereo not given in full) -12.7%, Cc1cnc(C(=O)OCC(=O)NC2CCCCCCC2)cn1 16.8%, Cc1ccc(-c2nn(-c3ccccc3)cc2NC(=O)CCl)cc1 -46.9%, COc1ccccc1NC(=O)Cn1nnc(-c2ccccc2NC(=O)c2ccco2)n1 45.5%, CCc1cccc(NC(=O)CN2C(=O)NC3(CCCCCCC3)C2=O)c1 34%, O=C(CN1C(=O)NC2(CCCCC2)C1=O)Nc1ccc2c(c1)CCC2 44.6%, Cc1ccc(C)c(N2CCN(S(=O)(=O)c3ccc(-c4ccc(=O)[nH]n4)o3)CC2)c1 86.2%, Cn1cnc([N+](=O)[O-])c1Oc1ccc2ccccc2c1 1.95%, CCn1c(=O)cc(C(=O)OC)sc1=Nc1ccc(F)c(F)c1 26%, O=C1c2cccc3c([N+](=O)[O-])ccc(c23)C(=O)N1CC1CCCO1 (stereo not given) 16.3%, O=c1cc(-c2ccccc2)[nH]n1-c1nc2ccccc2[nH]1 -34.9%, Nc1cc2c(cc1Br)-c1c(C(=O)O)cccc1C2O (stereo not given) 8.32%, O=C(COc1ccc(/C=N/NC(=O)c2cc3ccccc3o2)cc1Br)Nc1ccccc1 103%, CO/N=C/c1ccc(OC)c(Oc2nc(OC)cc(OC)n2)c1 60.6%, CCCCCC[n+]1ccccc1/C=C/c1ccc(N(C)C)cc1 5.17%, CCC1=Nc2cc(C(=O)NCc3ccco3)ccc2Sc2ccc(Cl)cc21 50.7% [at 5 µM], Cc1nnc2ccc(-c3ccc(NC(=O)c4ccco4)cc3)nn12 61.9%, O=C(COc1ccc(/C=N/NC(=O)c2cc3ccccc3o2)cc1Cl)Nc1ccccc1 -67.6%, CC(=O)c1ccc(Nc2c3c(nc4ccccc24)CCCC3)cc1 52.1%, COc1ccc(NC(=O)CSc2nc3ccsc3c(=O)n2Cc2ccccn2)c(OC)c1 9.56%, CCn1cc2nc(SCC(=O)Nc3ccc(OC)cc3OC)n(Cc3ccc(OC)cc3)c(=O)c2n1 -4.31%, COc1cc(Nc2c3ccccc3nc3ccccc23)cc(OC)c1OC -81.2%, COC(=O)c1cccc(Nc2c3c(nc4ccccc24)CCC3)c1 39.7%
